ChEMBL document CHEMBL1961873, “Compounds: GSK PKIS; Assays: Nanosyn kinase panel” (2012)
Several values for one entry are separate records, joined by “and”; a condition that tells them apart may be missing. Equal values may be shown once.

tested on: Proto-oncogene tyrosine-protein kinase receptor Ret (Homo sapiens), P07949 [Y791F]; conditions: at 0.1 µM
Sequence (P07949 whole entry Y791F): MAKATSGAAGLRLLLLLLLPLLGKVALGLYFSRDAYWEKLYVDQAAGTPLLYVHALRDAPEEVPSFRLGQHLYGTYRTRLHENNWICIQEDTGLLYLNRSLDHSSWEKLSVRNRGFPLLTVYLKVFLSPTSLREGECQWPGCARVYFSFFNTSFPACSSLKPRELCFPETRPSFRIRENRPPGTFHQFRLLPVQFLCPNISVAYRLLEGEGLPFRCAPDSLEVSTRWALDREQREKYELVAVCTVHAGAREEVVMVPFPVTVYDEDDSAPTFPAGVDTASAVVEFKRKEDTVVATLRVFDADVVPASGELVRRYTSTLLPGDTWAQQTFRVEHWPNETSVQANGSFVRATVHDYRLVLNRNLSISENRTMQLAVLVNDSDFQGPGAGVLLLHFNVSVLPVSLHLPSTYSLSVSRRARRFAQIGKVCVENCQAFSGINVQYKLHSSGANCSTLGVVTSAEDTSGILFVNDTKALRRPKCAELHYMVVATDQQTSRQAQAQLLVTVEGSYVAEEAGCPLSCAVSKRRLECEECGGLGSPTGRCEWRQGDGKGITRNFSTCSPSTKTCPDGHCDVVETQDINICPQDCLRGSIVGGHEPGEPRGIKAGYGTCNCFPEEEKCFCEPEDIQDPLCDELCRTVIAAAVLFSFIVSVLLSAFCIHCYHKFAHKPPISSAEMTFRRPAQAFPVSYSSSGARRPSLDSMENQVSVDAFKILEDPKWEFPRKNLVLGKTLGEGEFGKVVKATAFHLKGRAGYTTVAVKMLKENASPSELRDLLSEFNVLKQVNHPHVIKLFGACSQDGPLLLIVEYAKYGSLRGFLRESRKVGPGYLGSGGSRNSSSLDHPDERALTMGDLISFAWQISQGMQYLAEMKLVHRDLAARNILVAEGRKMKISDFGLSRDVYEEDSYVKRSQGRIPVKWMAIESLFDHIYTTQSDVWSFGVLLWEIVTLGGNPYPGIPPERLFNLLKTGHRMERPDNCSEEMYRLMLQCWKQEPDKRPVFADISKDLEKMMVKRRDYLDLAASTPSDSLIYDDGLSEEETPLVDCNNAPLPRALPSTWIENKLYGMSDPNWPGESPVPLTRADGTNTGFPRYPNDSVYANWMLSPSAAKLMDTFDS

Row | Structure (SMILES) | inhibition
1 | Cc1nnc(-c2cccc(-c3ccc(C(=O)NCC4CC4)cc3)c2)o1 | 5%
2 | N#Cc1ccc2c(-c3ccnc(NC4CC4)n3)c(-c3ccc(F)cc3)nn2c1 | 4.65%
3 | O=C(O[C@H]1CN[C@H](C#Cc2cc3ncnc(Nc4ccc(OCc5cccc(F)c5)c(Cl)c4)c3s2)C1)N1CCOCC1 | 4.36%
4 | COc1c(C(N)=O)cc(-c2ccc(Cl)cc2)cc1-c1ccc(S(N)(=O)=O)cc1 | 6.18%
5 | Cc1ccc(-c2cc3c(NC(=O)C4CC4)ncnc3o2)cc1 | 8.23%
6 | COc1cccc(Nc2nccc(-c3cnn4ncccc34)n2)c1 | 2.74%
7 | NS(=O)(=O)c1cccc(N/C=C2\C(=O)Nc3ccccc32)c1 | 10.1%
8 | c1ccc(-c2n[nH]cc2-c2ccnc(-c3ccc(OCCn4ccnc4)cc3)c2)nc1 | 2.44%
9 | CS(=O)(=O)Nc1ccc(-c2ccc3c(NC(=O)C4CC4)n[nH]c3c2)cc1 | 6.88%
10 | CCOc1ccc2c(-c3ccnc(Nc4cc(OC)cc(C(F)(F)F)c4)n3)cnn2n1 | 2.94%
11 | COC(=O)Nc1nc2cc(Oc3ccc(NC(=O)Nc4ccccc4)cc3)ccc2[nH]1 | 15.3%
12 | CCS(=O)(=O)c1ccc(OC)c(Nc2ncc(-c3cccc(F)c3)o2)c1 | 15.9%
13 | CC(C)c1ccc(-c2cc(-c3c[nH]nc3-c3ccccn3)ccn2)cc1 | 5.08%
14 | CN1CCN(Cc2ccc(-c3cc4ncnc(Nc5ccc(OCc6cccc(F)c6)c(Cl)c5)c4s3)o2)CC1 | 4.88% and 3.59%
15 | NS(=O)(=O)c1ccc(N/N=C2\C(=O)Nc3cccc(CCc4ccncc4)c32)cc1 | 18.8%
16 | Cc1cc(O)cc(C)c1/C=C/c1cncc(C(N)=O)c1 | 3.94%

Row | Structure (SMILES) | inhibition
17 | O=C1Nc2ccccc2/C1=C1\CCc2cc(O)ccc21 | 25.8%
18 | Nc1nccc(-c2c(-c3ccc(F)cc3)ncn2C2CCNCC2)n1 | 0.26% and 3.84%
19 | COc1cc(N2CCN(C(C)C)CC2)ccc1Nc1nc(Nc2cccc(F)c2C(=O)O)c2cc[nH]c2n1 | 4.5%
20 | CN(c1ccc(NC(=O)NCCN2CCOCC2)cc1)c1ccnc(Nc2ccc(CS(C)(=O)=O)cc2)n1 | 29.1%
21 | N#Cc1cccc(Nc2ncc(-c3ccccc3)o2)c1 | 0.39%
22 | O=C(O[C@H]1CN[C@H](C#Cc2cc3ncnc(Nc4ccc5c(cnn5Cc5ccccc5)c4)c3s2)C1)N1CCOCC1 | 2.45%
23 | CNC(=O)c1sc(-n2cnc3cc(OC)c(OC)cc32)cc1OCc1ccccc1C(F)(F)F | 8.02%
24 | c1cnn2ncc(-c3ccnc(NCCCN4CCOCC4)n3)c2c1 | 6.04%
25 | COc1ccccc1-c1cc(/C=C2\C(=O)Nc3ncc(Br)cc32)cc(Br)c1O | 12.6%
26 | CS(=O)(=O)CCNCc1ccc(-c2ccc3ncnc(Nc4ccc(OCc5ccccc5)cc4)c3c2)o1 | 3.34%
27 | Fc1ccc(Nc2nccc(-c3c(-c4ccc(C(F)(F)F)cc4)nn4ncccc34)n2)cc1F | 5.34%
28 | NC(=O)c1ccc2c(-c3ccnc(NCCCO)n3)c(-c3ccc(F)cc3)nn2c1 | 6.62%
29 | COC(=O)Nc1nc2ccc(Oc3ccc(NC(=O)Nc4cc(C(F)(F)F)ccc4F)cc3)cc2s1 | 78.9%
30 | CS(=O)(=O)CCNCc1ccoc1-c1ccc2ncnc(Nc3ccc(OCc4ccccc4)cc3)c2c1 | 4.19%
31 | COc1cccc(-n2ncc3c(N/N=C/c4ccc(C(=O)NCCN(C)C)cc4)ncnc32)c1 | 37.3%
